# Active and inactive are the calls of the source.
# Key:
# [1] = optical density shifts of acrAB sulA E. coli – strain DRC41, OD650, 48 h, E. coli filamentation inducer project, primary screen (AID 1152); settings: higher = more signal, called active from +8 up or from −8 down;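 note: E. coli MC1000 strain DRC41 lacking acrAB efflux pump and sulA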
# [2] = probe aLefty1 binding on compound microarray – biochemical, small-molecule microarray, 635/667 nm fluorescence, primary screen (AID 1153); settings: higher = more signal;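 note: score merges spot fluorescence with signal-to-noise ratio from the scanned slide images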
# [3] = plasmodial surface anion channel blockers, osmotic lysis – cell-based, P. falciparum Indochina, OD700, 1 h, primary screen (AID 1154); settings: P. falciparum Indochina infected RBC osmotic lysis, higher = more signal, called active from +8 up or from −8 down
# [4] = plasmodial surface anion channel blockers, osmotic lysis – cell-based, P. falciparum Indochina, OD700, 2 h, primary screen (AID 1155);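 note: lysis reports solute entry through the parasite surface anion channel PSAC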; settings: P. falciparum Indochina infected erythrocytes, higher = more signal, called active from +8 up or from −8 down
# [5] = changes in parasitized red cell lysis, either direction – P. falciparum Indochina, OD700, 3 h, PSAC antagonist project, primary screen (AID 1156); settings: P. falciparum-infected erythrocytes, osmotic lysis, higher = more signal, called active from +8 up or from −8 down
# [6] = plasmodial surface anion channel blockers, osmotic lysis – cell-based, P. falciparum Indochina, OD700, 18 h, primary screen (AID 1157); settings: P. falciparum Indochina infected erythrocytes, osmotic lysis OD700, 18 h; higher = more signal, called active from +8 up or from −8 down
# [7] = S6 kinase pathway phospho-S6 level changes – cell-based, A549, cytoblot, luminescence, serum-stimulated, primary screen (AID 1158); settings: 5 h, higher = more signal;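 note: serum-stimulated A549 lung adenocarcinoma cells; signal is phosphorylated S6 detected by cytoblot immunostaining with HRP secondary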
# [8] = molecular target: NADPH oxidase 2 (Homo sapiens) (UniProt P04839); assay: compounds shifting NOX2 Amplex Red fluorescence – cell-based, HEK293-NOX2, PMA-stimulated, NOX inhibitor project, primary screen (AID 1159); settings: 45 min, higher = more signal, called active from +8 up or from −8 down; note: test concentration not given here
# NADPH oxidase 2 (Homo sapiens), sequence (P04839 whole entry, looked up): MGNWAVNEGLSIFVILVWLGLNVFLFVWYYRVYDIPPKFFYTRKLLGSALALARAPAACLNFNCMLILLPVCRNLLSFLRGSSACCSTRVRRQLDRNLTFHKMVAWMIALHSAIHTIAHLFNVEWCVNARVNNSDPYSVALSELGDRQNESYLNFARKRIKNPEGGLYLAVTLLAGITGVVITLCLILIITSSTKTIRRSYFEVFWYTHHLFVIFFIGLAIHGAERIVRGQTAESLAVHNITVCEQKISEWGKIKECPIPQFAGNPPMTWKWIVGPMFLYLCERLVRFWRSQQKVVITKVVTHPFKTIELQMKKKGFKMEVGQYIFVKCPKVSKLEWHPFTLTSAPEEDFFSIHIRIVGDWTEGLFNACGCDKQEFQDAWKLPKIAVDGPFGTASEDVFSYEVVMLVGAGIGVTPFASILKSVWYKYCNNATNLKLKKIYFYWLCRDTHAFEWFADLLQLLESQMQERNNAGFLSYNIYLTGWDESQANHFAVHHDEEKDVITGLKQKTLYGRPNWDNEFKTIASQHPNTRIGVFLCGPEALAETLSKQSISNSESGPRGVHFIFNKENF
# [9] = molecular target: NADPH oxidase 4 (Homo sapiens) (UniProt Q9NPH5); assay: compounds shifting NOX4 Amplex Red fluorescence – cell-based, HEK293-NOX4, tetracycline-induced, NOX inhibitor project, primary screen (AID 1160); settings: HEK293-NOX4, Amplex Red H2O2 fluorescence, 45 min; higher = more signal, called active from +8 up or from −8 down
# NADPH oxidase 4 (Homo sapiens), sequence (Q9NPH5 whole entry, looked up): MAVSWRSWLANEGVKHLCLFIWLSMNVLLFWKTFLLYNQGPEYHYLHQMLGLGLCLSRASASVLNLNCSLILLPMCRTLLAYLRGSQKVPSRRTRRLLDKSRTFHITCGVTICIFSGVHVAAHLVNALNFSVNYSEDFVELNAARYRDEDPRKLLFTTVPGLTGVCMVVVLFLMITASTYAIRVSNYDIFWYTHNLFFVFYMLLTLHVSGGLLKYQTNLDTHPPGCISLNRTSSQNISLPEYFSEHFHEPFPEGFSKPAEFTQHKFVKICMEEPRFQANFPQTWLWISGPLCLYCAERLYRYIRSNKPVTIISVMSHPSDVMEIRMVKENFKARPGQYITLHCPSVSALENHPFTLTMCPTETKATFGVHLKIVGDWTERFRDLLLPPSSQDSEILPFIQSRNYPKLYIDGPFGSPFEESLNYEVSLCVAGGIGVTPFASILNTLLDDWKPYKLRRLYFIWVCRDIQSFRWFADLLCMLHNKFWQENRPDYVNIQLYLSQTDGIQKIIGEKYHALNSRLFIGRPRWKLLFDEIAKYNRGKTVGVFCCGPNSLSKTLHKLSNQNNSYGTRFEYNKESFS
# [10] = molecular target: NADPH oxidase 5 (Homo sapiens) (UniProt Q96PH1); assay: compounds shifting NOX5 Amplex Red fluorescence – cell-based, HEK293-NOX5, NOX inhibitor project, primary screen (AID 1161); settings: HEK293-NOX5, ionomycin, 45 min, higher = more signal
# NADPH oxidase 5 (Homo sapiens), sequence (Q96PH1 whole entry, looked up): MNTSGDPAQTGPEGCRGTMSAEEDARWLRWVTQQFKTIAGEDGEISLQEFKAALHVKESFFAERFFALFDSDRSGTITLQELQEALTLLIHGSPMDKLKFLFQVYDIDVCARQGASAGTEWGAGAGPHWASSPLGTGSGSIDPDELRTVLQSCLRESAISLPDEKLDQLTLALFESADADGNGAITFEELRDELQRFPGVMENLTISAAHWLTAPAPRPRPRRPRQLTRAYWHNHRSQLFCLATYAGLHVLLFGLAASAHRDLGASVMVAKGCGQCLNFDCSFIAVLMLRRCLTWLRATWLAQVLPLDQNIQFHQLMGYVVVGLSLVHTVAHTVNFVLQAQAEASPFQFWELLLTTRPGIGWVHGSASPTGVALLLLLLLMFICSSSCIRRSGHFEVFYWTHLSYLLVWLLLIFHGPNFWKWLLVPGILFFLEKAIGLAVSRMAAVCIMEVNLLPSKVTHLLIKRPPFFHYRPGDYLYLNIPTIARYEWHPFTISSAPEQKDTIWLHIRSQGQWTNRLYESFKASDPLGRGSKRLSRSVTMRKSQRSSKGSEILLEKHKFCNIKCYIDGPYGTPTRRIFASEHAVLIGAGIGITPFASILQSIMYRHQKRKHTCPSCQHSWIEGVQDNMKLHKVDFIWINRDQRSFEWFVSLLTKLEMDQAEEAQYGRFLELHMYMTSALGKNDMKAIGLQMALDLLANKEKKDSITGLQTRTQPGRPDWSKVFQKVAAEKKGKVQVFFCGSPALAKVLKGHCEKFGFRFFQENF
SMILES,z-score [1],composite z-score [2],z-score [3],z-score [4],z-score [5],z-score [6],z-score [7],z-score [8],z-score [9],z-score [10]
COC(=O)C(CC#Cc1ccc2c(c1)[C@]1(C(=O)N2)[C@H](c2ccc(O)cc2)N2[C@H](c3ccccc3)[C@H](c3ccccc3)OC(=O)[C@H]2[C@@H]1C(=O)NC[C@H](O)c1ccccc1)C(=O)OC,-0.994 (inactive),-0.0518,1.13 (inactive),0.353 (inactive),-0.876 (inactive),-0.154 (inactive),-0.256,1.39 (inactive),0.318 (inactive),1.47
COCC(=C=CC[C@H](O)c1ccc(CO)o1)CCO,-0.434 (inactive),-0.198,0.811 (inactive),0.0508 (inactive),-0.148 (inactive),-0.159 (inactive),-0.992,0.249 (inactive),-0.177 (inactive),-0.224
C=CCN1C(=O)[C@]2(CCS(=O)(=O)c3ccccc3)N=C(c3ccc(OCCCO)cc3)O[C@@H]2c2ccccc21,0.836 (inactive),0.303,29.1 (active),23.3 (active),1.29 (inactive),4.76 (inactive),1.76,-0.428 (inactive),0.835 (inactive),1.28
O=C(NCCN1CCOCC1)[C@@H]1c2ccccc2C(=O)N(Cc2ccccc2Cl)[C@H]1c1ccc(CO)cc1,0.446 (inactive),0.121,4.63 (inactive),0.466 (inactive),0.297 (inactive),0.306 (inactive),-0.467,-0.112 (inactive),0.34 (inactive),-0.371
C=CCC(OC(C)=O)[C@@H]1[C@@H](N(Cc2ccc(-c3cccc(C(F)(F)F)c3)o2)C(=O)c2ccc(-c3ccccc3)cc2)c2cc(OCCCO)ccc2N1C(=O)Cc1ccc2ccccc2c1 (stereo not given in full),-0.75 (inactive),0.0451,0.702 (inactive),0.609 (inactive),0.191 (inactive),0.532 (inactive),0.0285,-1.34 (inactive),-1.69 (inactive),-0.791
Cc1ccc(F)cc1S(=O)(=O)N[C@@H]1CCN(Cc2ccc(Br)cc2)C1,-1.98 (inactive),-0.0099,2.63 (inactive),1.24 (inactive),0.759 (inactive),0.55 (inactive),-0.166,-0.955 (inactive),-0.846 (inactive),-2.15
CC(C)NC(=O)[C@@]1(c2ccc([N+](=O)[O-])cc2)CC(=O)N(C2CCCCC2)[C@@H]1c1ccc(CO)cc1,1.1 (inactive),-0.154,0.66 (inactive),0.168 (inactive),0.18 (inactive),-0.0376 (inactive),-0.391,0.0357 (inactive),0.164 (inactive),-0.229
CC(C)N1C(=O)C[C@@](C(=O)NC2CC2)(c2ccc([N+](=O)[O-])cc2)[C@H]1c1ccc(CO)cc1,1.3 (inactive),-0.231,2.45 (inactive),-0.224 (inactive),2.85 (inactive),-0.9 (inactive),2.28,-0.281 (inactive),-1.89 (inactive),-1.78
COC(=O)C1(CC(C)C)C=C2C(=C(c3ccccc3)C(=O)C2C)CN1 (stereo not given),-1.03 (inactive),1.58,1.28 (inactive),-0.382 (inactive),0.806 (inactive),0.323 (inactive),0.54,-0.00718 (inactive),-1.48 (inactive),-2.44
